# Rows were chosen to be rich in hits. Some 1% of all compounds tested hit in one or more screens of this group.
# gsp antag: antagonizes gsp, the McCune-Albright syndrome mutation. AID 624288. Potency, µM (doses to about 76.9 µM), for inactives: at the top dose activity change, negative = inhibition, hits mostly inhibitors. hit rate 0.4% among 340,000. gsp-mutant cells, cAMP HTRF, 30 min; calls by dose curve; cell line not stated here;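 also: intracellular cAMP measured with PDE inhibitor Ro 20-1724 present during compound exposure; potency is read from the fitted curve at half-maximal effect; % is scaled to controls: 0 for no effect and ±100 for the full control effect; nearly all actives have a fitted effect of over 65% in size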
#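 HTRF cAMP read-out (cAMP-d2 plus anti-cAMP antibody-K in lysis buffer, 30 min RT). Before lysis, cells are exposed to compounds with […] for 30 min at 37C in DPBS containing Ca/Mg, BSA and Tween 20.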
# RXFP1 antagonist: blocks the human relaxin receptor RXFP1 | Q9HBX9 | HEK293-RXFP1, relaxin-stimulated cAMP HTRF, 30 min; hits give low values | activity change, negative = inhibition, % at 57.5 µM | hit rate 0.59% among 350,000 | AID 1259400;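 active = activity change of -60% or lower, but not beyond a set lower limit; inconclusive = change between -60% and -40%, or beyond the set limit; inactive = change above -40%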; also: % is scaled to controls: 0 for no effect and ±100 for the full control effect
# Target sequence (Q9HBX9 whole entry, looked up): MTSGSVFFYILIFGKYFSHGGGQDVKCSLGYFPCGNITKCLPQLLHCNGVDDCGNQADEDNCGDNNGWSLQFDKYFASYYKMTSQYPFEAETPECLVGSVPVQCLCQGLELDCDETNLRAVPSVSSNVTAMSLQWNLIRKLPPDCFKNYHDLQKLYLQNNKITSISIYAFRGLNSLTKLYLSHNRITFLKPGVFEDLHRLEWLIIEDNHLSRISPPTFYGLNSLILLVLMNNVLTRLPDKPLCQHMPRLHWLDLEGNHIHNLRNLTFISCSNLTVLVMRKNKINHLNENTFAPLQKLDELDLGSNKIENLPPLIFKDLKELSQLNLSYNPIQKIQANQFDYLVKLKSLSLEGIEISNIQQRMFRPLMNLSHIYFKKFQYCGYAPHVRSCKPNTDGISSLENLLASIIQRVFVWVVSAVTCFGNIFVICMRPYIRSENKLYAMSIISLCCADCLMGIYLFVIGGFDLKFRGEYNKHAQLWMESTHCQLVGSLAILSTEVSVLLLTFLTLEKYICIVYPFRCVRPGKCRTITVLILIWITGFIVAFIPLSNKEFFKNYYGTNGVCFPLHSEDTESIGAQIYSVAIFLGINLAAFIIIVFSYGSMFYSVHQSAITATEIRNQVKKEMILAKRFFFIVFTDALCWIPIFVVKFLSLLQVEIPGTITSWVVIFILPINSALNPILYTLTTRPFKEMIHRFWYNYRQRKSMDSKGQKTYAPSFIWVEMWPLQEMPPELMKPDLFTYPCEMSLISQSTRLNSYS
# gsp agonist: activates gsp, the McCune-Albright syndrome mutation; gsp mutant cells, cAMP HTRF, 30 min; Potency, µM (top dose mostly 76.9 µM), inactives show at the top dose activation (cAMP increase), usual class: activators; hit rate 0.13% among 340,000; active = well fitted activation curve with a large enough effect; inconclusive = small, poorly fitted or top-dose-only effect, or another doubt; inactive = no such curve, though single readings can be large or run the other way; cell line not stated here;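 also: phosphodiesterase inhibitor Ro 20-1724 added with compounds to block cAMP breakdown; potency is read from the fitted curve at half-maximal effect; nearly all actives have a fitted effect of over 60% in size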
#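 Cells in DMEM/10% FBS with G418 were pretreated with compounds in DMSO plus […] (300 uM stock) for 30 min at 37C. cAMP was measured by HTRF (cAMP-d2 plus anti-cAMP antibody-K) after 30 min at room temperature.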
# TSHR antag: human thyrotropin receptor antagonism | AID 504810 | P16473 | TSHR-expressing cells, TSH-stimulated cAMP HTRF, 2 h; hits give low values | hit rate 0.2% among 330,000 | activity change, negative = inhibition, % at 11.5 µM;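 active = activity change below a set negative limit, meaning inhibition stronger than a set level, cut at about -70% in these data; inconclusive = activity change between two set negative limits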; also: % is scaled to controls: 0 for no effect and ±100 for the full control effect
#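 Antagonism was scored as loss of TSH-driven cAMP in TSHR cells, stimulated with 4nM TSH (EC80) for 2 hours at 37 deg C and detected by homogeneous HTRF competition immunoassay.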
# RXFP1 agonist: activates the human relaxin receptor RXFP1 | HEK293T-RXFP1 cAMP TR-FRET, 30 min; response scale: percent of porcine relaxin response, buffer zero | Potency, µM (top dose mostly 57.5 µM), for the others: top-dose activation, most hits filed as activators | hit rate 0.3% among 370,000 | AID 2676; active = well fitted activation curve with a large enough effect; inconclusive = small, poorly fitted or top-dose-only effect; also: potency is read from the fitted curve at half-maximal effect; % is scaled to controls: 0 for no effect and ±100 for the full control effect; nearly all actives have a fitted effect of over 60% in size
#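 Agonist response is measured as cAMP accumulation in an RXFP1-transfected HEK293T line under PDE4 inhibition. Values are scaled between buffer-only and 29 nM porcine relaxin, and EC50s come from standard Hill equation fits.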
# * marks the source's active call; other numbers are inactive results; u = inconclusive; x = no result shown; [ ] = dose if it differs, or a comment.
SMILES,gsp antag,RXFP1 antagonist,gsp agonist,TSHR antag,RXFP1 agonist
NC(=O)c1ccc(N2CCN(c3ccc(O)cc3)CC2)c([N+](=O)[O-])c1,-7%,u,-1%[15.4 µM],-10,-1%
COC(=O)c1ccc2c(=O)n(CCCN3CCCC3=O)c(=S)[nH]c2c1,-11%,24,u,-3,-1%
N#Cc1c(N)[nH]c(=S)c(C#N)c1-c1ccccc1,20%,34,20µM*,-5,30%
COC(=O)c1ccccc1N=Nc1c(N)[nH][nH]c1=O,40µM*,u,20%,1,-5%
COCCn1c(=O)[nH]c2cc(C(=O)N3CCN(c4ccccc4OC)CC3)ccc2c1=O,4%,-14,5%,-13,-1%
O=C(CN1C(=O)CSc2ccc(S(=O)(=O)N3CCCC3)cc21)Nc1cccc(Cl)c1,x,-33,x,x,-2%
COc1ccc(C(C)=O)cc1CSc1nnc(Nc2ccccc2C)s1,11µM*,x,-46%,0,0%
Cc1cc(-c2ccccc2)nc(SCc2ccc(C(=O)O)cc2)n1,35µM*,-3,-33%,-25,0%
COc1ccc(CC(=O)NNS(=O)(=O)c2ccc([N+](=O)[O-])cc2)cc1OC,7%,-84*,1%,3,-1%
CCc1nc(SCc2ccc(F)cc2)[nH]c(=O)c1C#N,35µM*,-18,-11%,-20,-1%
CC(C)=CCC/C(C)=C/CC/C(C)=C/CCC(=O)OC/C=C(\C)CCC=C(C)C,x,-11,x,x,x
Cc1nc2c(C(=O)NC(C)c3ccccc3)cnn2c(C)c1Cc1ccccc1 (stereo not drawn),x,-85*,x,x,-2%
O=C(COc1ccccc1F)Nc1ccc2oc(-c3cccc(Cl)c3)nc2c1,x,-4,x,x,3%
CC1CCc2c(cc(-c3ccccc3)n2-c2ccc(C(=O)NC(C)C)cc2)C1 (stereo not drawn),x,u,x,x,1%
COCC(C)NC(=O)C1c2ccccc2Oc2ccccc21 (stereo not drawn),-4%,2,9%,-120*,0%
O=C(c1ccc(CS(=O)Cc2ccc(Cl)cc2)o1)N1CCN(c2ccc(F)cc2)CC1 (stereo not drawn),-3%,-1,-23%,-14,1%
Cc1nnc(SCC(=O)Nc2ccc(Br)cc2)[nH]c1=O,x,x,x,x,-2%
CC1(C)CC(=O)C(C(c2ccncc2)C2C(=O)CC(C)(C)CC2=O)C(=O)C1,-9%,-6,2%,-6,1%
Cc1ccc(Nc2cc(C)nc3ccc(C)cc23)cc1,5%,-82*,1%,-96*,1%
COc1ccc(SCc2cc(=O)c3cc(Cl)ccc3[nH]2)cc1,x,-1,x,x,4%
CC(C)c1nnc(NC(=O)c2nc(S(=O)(=O)Cc3ccc(F)cc3)ncc2Cl)s1,28µM*,u,-17%[15.4 µM],-75*,-3%
Cn1c(=O)c2[nH]c(CCc3ccncc3)nc2n(C)c1=O,13%,5,u,x,x
Cc1ccc(NC(=O)C2CCCN(c3ncnc4onc(C)c34)C2)c(Cl)c1 (stereo not drawn),x,-1,x,x,0%
COC(=O)c1ccc2nc(NC(=O)C(C)(C)C)sc2c1,-25%,-85*,-3%[15.4 µM],-20,0%
CC(C)Cc1ccc(C(C)CC2=CCC(CN(C)C)C2=O)cc1 (stereo not drawn),-7%,-83*,10%,x,x
SMILES,gsp antag,RXFP1 antagonist,gsp agonist,TSHR antag,RXFP1 agonist
CCOCCCN(C)C1CCN(C(=O)c2oc3ccccc3c2NC(=O)Cc2ccc([N+](=O)[O-])cc2)CC1,5%,-20,u,4,11%
N#CC(c1ccccc1)C(CC(=NO)c1ccccc1)c1ccccc1 (stereo not drawn),x,-91*,-1%,x,x
CCN(CC)c1ccc(/C=C2\SC(=O)N(C(C)C)C2=O)o1,0%,-83*,-2%[15.4 µM],-5,-1%
COc1ccc(C(=O)Nc2ccc(Nc3ccccc3)cc2)cc1[N+](=O)[O-],28µM*,3,-11%,-12,-1%
O=C(NC(=S)Nc1ccccc1)c1ccc(-c2ccccc2)cc1,6%,11,13%,-5,2%
O=C(NCC(c1ccco1)N1CCc2ccccc21)C(=O)Nc1ccccc1 (stereo not drawn),2%,-66*,7%[15.4 µM],7,0%
CC(C(=O)NCc1ccccc1)n1cc([N+](=O)[O-])cn1 (stereo not drawn),5%,4,1.6µM*,9,-3%
